HT1080-NT tox = kills 2HG-producing HT-1080-NT fibrosarcoma cells; HT-1080-NT fibrosarcoma viability, CellTiter-Glo ATP luminescence, 48 h; Potency, µM (top dose mostly 46.1 µM), inactives show at the top dose activity, negative = less viability, actives largely listed as cytotoxic; hit rate 1.6% among 360,000; AID 686970;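 note: NT is the 2HG producing partner of a matched IDH1 knockdown line; potency is the fitted concentration of half-maximal effect; 0% = DMSO-treated cells and -100% = media-only wells without cells; nearly all actives have a fitted effect of over 55% in size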
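HT-1080-NT fibrosarcoma cells (2HG-overproducing), 750 cells/well in RPMI with 5% FBS, dosed after 2 h and incubated 48 h at 37C. CellTiter-Glo luminescence normalized to DMSO and no-cell wells; concentration-response curves fitted and classed.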
HT1080 IDH1KD tx = toxicity to HT-1080 IDH1 knockdown cells (counter line). HT-1080 IDH1 knockdown viability, ATP luminescence, 48 h. Potency, µM (top dose mostly 46.1 µM), without a hit: top-dose activity, negative = toxicity, usual class: cytotoxic. hit rate 2% among 360,000;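 note: potency is the fitted concentration of half-maximal effect; 0% = DMSO wells and -100% = cell-free medium wells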
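IDH1KD HT-1080 cells, 750/well, RPMI + 5% FBS; compound pinned after 2 h settling; 48 h, 37 °C; CellTiter-Glo luminescence; % activity normalised to DMSO and no-cell wells; curves fitted, classed by r2 and efficacy.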
IL1B secr inh = inflammasome signaling inhibition, IL-1 beta readout. THP-1 LPS/ATP IL-1B secretion, AlphaLISA, 16 h; hits give low values. activity change, % at 57.5 µM. hit rate 4.7% among 360,000. AID 743279; in the data active = activity change below about -50%; inconclusive = mostly about -30% to -49%
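THP-1 cells pretreated 1 hr with compounds (up to 57.5 uM final), then stimulated with LPS (250 ng/mL final) plus ATP (1.25 mM final); secreted IL-1B measured by AlphaLISA after 16 hr, decreased signal indicating inhibition.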
TDP1 cell noCPT = qHTS for Inhibitors of human tyrosyl-DNA phosphodiesterase 1 (TDP1): qHTS in cells in absence of CPT. hit rate 15% among 420,000. AID 686978, 2013. DT40 Tdp1-/- hTDP1 cells, no CPT, ATP luminescence, 48 h. Potency, µM (doses to about 46.2 µM), for inactives: at the highest dose activity change, negative = growth inhibition, usual class: inhibitors; note: potency is the fitted concentration of half-maximal effect; nearly all actives have a fitted effect of over 55% in size
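Growth kinetics read by CellTiter-Glo luminescence after ≥48 hr at 37 °C. Cells: DT40 Tdp1-/- stably carrying human TDP1, 400 per well, compound exposure in the absence of CPT (DMSO vehicle).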
DT40 TDP1 CPT = DT40-hTDP1 cell growth loss with CPT. chicken DT40 Tdp1-/-;hTDP1 cells + 20 nM CPT, ATP luminescence, 48 h. Potency, µM (highest dose often 46.2 µM), inactives show at the top dose activity change, negative = growth inhibition, actives largely listed as inhibitors. hit rate 12% among 420,000. AID 686979; note: potency is the fitted concentration of half-maximal effect; nearly all actives have a fitted effect of over 55% in size
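Cell growth measured by CellTiter-Glo luminescence after a minimum 48 h, 37 C compound exposure with 20 nM CPT in Tdp1-knockout DT40 cells stably expressing hTDP1, seeded 400/well; qHTS titration format.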
Starred values were filed as active, the others as inactive; ? = inconclusive; . = no result shown; [ ] = remark or other dose. A selection: hits, their analogues and other compounds. The true share with any hit is near 19%. Unless noted, calls come from the whole dose curve; as a rule, active = well fitted curve in the direction sought with a large enough effect; inconclusive = small, poorly fitted or top-dose-only effect, or another doubt; inactive = no such curve, though single readings can be large; an effect the other way counts as inactive or inconclusive. Unless noted, % is set by controls: 0 for no effect and ±100 for the full control effect.

SMILES	HT1080-NT tox	HT1080 IDH1KD tx	IL1B secr inh	TDP1 cell noCPT	DT40 TDP1 CPT
CCCCCCOC(=O)Nc1ccc(S(=O)(=O)Nc2cccc([N+](=O)[O-])c2)cc1	-1%	0%	4	?	?
S=C(N/N=C/c1ccccc1Cl)Nc1ccccc1	14µM*	4µM*	12	?	16µM*
C=CCNC(=S)Nc1ccc(N(C)C)cc1	?	7%	14	?	?
CCCN1CNc2c(c(=O)[nH]c(=S)n2CCc2ccccc2)C1	7%	-2%	17	-19%	-9%
CC(O)(c1cccc(F)c1)c1nc(-c2cc(F)cc(F)c2)cs1 (centres undefined)	?	?	-12	?	2.9µM*
Cc1ccc(NC(=O)c2cc(C)nc3ccccc23)c(C)c1	5%	-1%	20	?	-18%
COc1ccc(CN2CCC2(C)C(=O)NCc2ccc3c(c2)OCO3)c2ccccc12 (centres undefined)	-23%	-26%	12	?	23µM*
COc1ccccc1NC(=O)Nc1nc(CC(=O)N2CCN(c3ccccc3OC)CC2)cs1	-6%	-14%	-56*	13µM*	21µM*
CN(C)c1cccc(CNC(=O)c2csc([C@@H]3O[C@H](CO)[C@H](O)[C@H](O)[C@H]3O)n2)c1	13%	?	23	0%	0%
CCCc1cc(C(=O)N/N=C/c2ccc(C)o2)c2ccccc2n1	?	21µM*	61	?	?
COc1ccc(NC(=O)c2cc(S(=O)(=O)N3CCc4ccccc43)cn2C)cc1OC	-20%	-13%	16	3%	0%
COc1ccc(C(C#N)=C2C=CC(=NO)C(C)=C2Cl)cc1	1%	-24%	-82*	7.3µM*	10µM*
CCCOc1ccc(C2C(=O)N(C3CCCCC3)CC(=O)N2CCC2=CCCCC2)cc1OC (centres undefined)	.	.	.	-27%	-16%
Cc1ccc(S(=O)(=O)N2CCCCC2)cc1NC(=O)CCc1nc2ccccc2c(=O)[nH]1	-6%	-1%	8	?	?
COc1ccc(Cl)cc1CC=NNC(=O)c1cccc(C)c1O	1%	-26%	22	13µM*	13µM*
CC(=O)Nc1c(Br)cc2c(c1Br)Cc1cc(Br)ccc1-2	?	?	-15	13µM*	-28%
O=C(Nn1c(-c2ccc(Br)cc2)nc2ccccc2c1=O)c1cccnc1	4%	-8%	23	23µM*	?
C[C@H](CO)N1C[C@H](C)[C@H](CN(C)C(=O)Nc2cccc(C(F)(F)F)c2)OCc2cnnn2CCCC1=O	1%	6%	4	-28%	-12%
COc1ccccc1Cn1c(/C=C/c2ccccc2)nc2ccccc21	-17%	-21%	-80*	?	?
COC(=O)[C@]12CCCCC=C1N(Cc1ccco1)C(=O)[C@H](CC(=O)N1CCCCC1)C2	12%	2%	23	-24%	-1%
COc1ccccc1OCC(=O)Nc1cc(C(F)(F)F)ccc1-n1cncn1	15%	8%	-4	-30%	-4%
CC(C)Cn1c(N)c(C(=O)COC(=O)c2cc(C(F)(F)F)nc3ccccc23)c(=O)n(C)c1=O	2%	-1%	6	18µM*	8.2µM*
O=C1NC(=O)/C(=C/c2ccc(-c3cccc([N+](=O)[O-])c3)o2)S1	-6%	-7%	-10	?	16µM*
COc1ccc(/C=N/n2c(-c3ccco3)nc3ccccc3c2=O)cc1	6%	6%	-11	?	?
CCOc1ccc(N2C(=O)CC(Sc3nc(O)c(CC)c(=O)[nH]3)C2=O)cc1 (centres undefined)	2%	10%	7	19%	5%
Cc1c(C(=O)N(Cc2ccco2)Cc2cccs2)oc2ccccc12	2%	8%	7	?	-9%
COc1cc(NC(=O)c2ccc(Cl)cc2)c2ncccc2c1	9%	3%	45	13%	-14%
C/C(=N\NC(=O)c1ccc(N2CCCC2=O)cc1)c1ccc(O)cc1O	-25%	?	32	3.7µM*	4.6µM*

Source: PubChem BioAssay (National Center for Advancing Translational Sciences (NCATS))
